Screening results deposited in PubChem BioAssay by NMMLSC.
MEP2-GFP yeast = modulators of MEP2-GFP levels in yeast, primary screen, S. cerevisiae, multiplex flow cytometry, MLPCN library. S. cerevisiae MEP2-GFP strain, 3 h; 100% = DMSO control level. 330,000 compounds, 0.51% hits. GFP response vs DMSO, % at 10 µM. AID 2016, 2009;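 active means GFP response versus DMSO above a set limit, roughly screen mean plus 3 SD, cut at about 180% in these data; inconclusive means fewer than 70 cells counted for a yeast strain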;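 further: median GFP fluorescence of the barcode-gated MEP2-GFP cells per well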
CIT2 TOR yeast = modulators of CIT2-GFP expression in yeast, primary screen, S. cerevisiae, GFP fusion, multiplex flow cytometry, MLPCN library | S. cerevisiae CIT2-GFP strain, 3 h; 100 means same as DMSO wells | GFP response vs DMSO, % at 10 µM | 320,000 compounds, 0.065% hits | AID 2029, 2009;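 active means GFP response relative to DMSO above a set limit, near the screen mean plus 3 SD, cut at about 150% in these data; inconclusive means Fewer than 70 cells measured for a yeast strain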;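 further: ratio of well median GFP fluorescence to mean of DMSO wells on the plate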
AGP1-GFP MLPCN = modulators of AGP1-GFP expression in yeast TOR pathway, primary screen, cell-based, multiplex flow cytometry, S. cerevisiae, MLPCN library | 320,000 compounds, 0.02% hits | 3 h; GFP as percent of DMSO wells | GFP response vs DMSO, % at 10 µM;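 active means GFP response relative to DMSO above a set limit, near screen average plus 3 SD, cut at about 150% in these data; inconclusive means fewer than 70 cells counted for the yeast strain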;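 further: median GFP channel fluorescence of the gated AGP1 strain per well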
LAP4 TOR yeast = modulators of LAP4-GFP expression in yeast, primary screen, S. cerevisiae, multiplex flow cytometry, MLPCN library | 3 h; median GFP as percent of DMSO wells | GFP response vs DMSO, % at 10 µM | 320,000 compounds, 0.34% hits;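 active means GFP response vs DMSO above a set limit, about the screen mean plus 3 SD, cut at about 150% in these data; inconclusive means under 70 cell events counted for the yeast strain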
RPL19A TOR yeast = RPL19A-GFP expression modulators in yeast, primary screen, cell-based, S. cerevisiae, multiplex flow cytometry, MLPCN; percent response vs DMSO, % at 10 µM; AID 2025, 2009; S. cerevisiae RPL19A-GFP strain, 3 h; active compounds read low; 330,000 compounds, 0.3% hits;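 active means percent response vs DMSO below 50%; inconclusive means fewer than 70 events counted for the yeast strain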;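 further: median channel GFP fluorescence of the barcoded RPL19A-GFP strain; ratio of sample median GFP to plate DMSO average so 100% = DMSO; lower means less RPL19A-GFP as with rapamycin TOR inhibition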
* = called active by the depositor; ? = inconclusive; nt = no result given; [ ] = dose if it differs, or a comment. This is a sample that favours compounds with a hit; in the whole collection about 0.93% have one here.

SMILES	MEP2-GFP yeast	CIT2 TOR yeast	AGP1-GFP MLPCN	LAP4 TOR yeast	RPL19A TOR yeast
COC(=O)c1ccc(C)c(NC(=O)CSc2nnc3ccccn23)c1	108.9	95.1	104.1	95.0	99.6
N/C(=N/OC(=O)c1ccccc1Cl)c1ncc([N+](=O)[O-])s1	741.5*[may fluoresce violet]	?	?	124.7	69.6
CC(/C=N\NC(=O)Cn1c(C)nc2ccccc21)=C\c1ccccc1	96.6	104.4	96.6	86.6	95.1
Cc1cc(C)cc(N(C(=O)CCC(=O)Nc2ccccn2)C(C(=O)NC(C)C)c2ccc(O)cc2)c1 (stereo not given)	301.2*[may fluoresce violet]	?	24.8	105.4	41.5*[may fluoresce violet]
CC(C)(C)C(=O)/C=c1\s/c(=C\c2ccc(-c3ccc([N+](=O)[O-])cc3)o2)c(=O)n1CC(=O)NC(N)=O	117.6	152.3*	113.6	127.6	90.6
CCCCN(CCCNC(=O)C1CCN(C(=O)c2cc3sccc3n2C)CC1)Cc1ccccc1	95.5	107.7	97.1	93.8	96.3
CCN(CC(=O)Nc1cc(Cl)cc(Cl)c1)CC(=O)NC1CCS(=O)(=O)C1 (stereo not given)	99.4	100.1	97.4	95.0	96.0
O=C(CNC(=O)c1ccco1)OCN1C(=O)c2ccccc2C1=O	269.0*[may fluoresce violet]	?	28.4	98.3	66.0
Cc1ccccc1OCC(=O)OCC(=O)NCC1CCCO1 (stereo not given)	108.5	103.4	101.8	99.4	100.0
CCCCN(CC)CCNC(=O)c1cc2c(-c3ccccc3F)nn(C)c2s1	674.3*[may fluoresce violet]	?	18.2	71.3	36.7*[may fluoresce violet]
Cc1ccc(NC(=O)c2ccccc2NC(=O)CCC(=O)O)cc1	101.1	102.8	101.6	101.2	104.1
Cc1ccc(NC(=O)c2ccc(=O)n(CC(=O)Nc3ccccc3)n2)cc1	131.5	?	16.6	89.4	45.3*[may fluoresce violet]
COc1ccc(NC(=O)CCC(=O)NCCO)cc1	290.9*[may fluoresce violet]	?	21.8	101.6	59.3
CC(=O)NS(=O)(=O)c1ccc(NC(=O)C(C)NS(=O)(=O)/C=C/c2ccccc2)cc1 (stereo not given)	109.8	111.4	99.7	97.3	99.1
C=CCN(C(=O)c1csnn1)C(C(=O)NC1CCCC1)c1cccs1 (stereo not given)	113.9	94.6	98.0	98.7	101.0
COc1cccc(C(=O)N/N=C(\CC(C)C)c2ccccc2)c1	183.1*	107.6	97.0	102.5	102.8
CSc1ccccc1C(=O)NC1CCSc2ccccc21 (stereo not given)	113.9	95.0	91.5	87.7	94.2
COc1ccc(C2=NOC(C(=O)NC(C)(C)C)C2)cc1 (stereo not given)	144.9	?	nt	94.5	44.0*[may fluoresce violet]
Cc1nn(C)c(C)c1Nc1ccc(N2C(=O)C3CC=CCC3C2=O)cc1[N+](=O)[O-] (stereo not given)	100.0	91.8	94.7	102.4	92.4
FC(F)(F)c1cc(-c2cccs2)nc2cc(-c3cccs3)nn12	178.9*	128.4	113.2	143.5	98.6
Cc1cc(C)n(-c2nc(NC(C)C)nc(NC(C)C)n2)n1	355.4*[may fluoresce violet]	?	?	100.4	17.8*[may fluoresce violet]
Cc1ccc2cc3cc(C(=O)NC4CC4)oc3nc2c1	106.5	77.6	81.4	107.7	83.1
NS(=O)(=O)c1ccc(NC(=O)COC(=O)c2cnccn2)cc1	93.6	102.6	98.5	96.3	94.1
C[C@H]1O[C@@H](n2cc(F)c(=O)[nH]c2=O)[C@H](O)[C@@H]1O	?	?	?	?	40.8*[may fluoresce violet]
Cc1cc2ccccn2c1C(=O)c1cccc([N+](=O)[O-])c1	111.4	103.0	111.4	106.1	104.5
SMILES	MEP2-GFP yeast	CIT2 TOR yeast	AGP1-GFP MLPCN	LAP4 TOR yeast	RPL19A TOR yeast
CCCCCCCCOc1ccc(C2OC34CCCCC3C(C#N)(C#N)C2(C#N)C(=N)O4)cc1 (stereo not given)	376.4*[may fluoresce violet]	?	28.8	84.2	49.4*[may fluoresce violet]
COc1cccc(-c2nn3c(-c4ccco4)nnc3s2)c1	?	?	?	?	17.3*[may fluoresce violet]
Cc1ccccc1NC(=O)CSCc1cc(=O)n2ccsc2n1	117.9	96.8	87.5	87.5	90.3
CCOc1ccc(CNS(=O)(=O)c2ccc3c(c2)CC(=O)N3C)cc1	169.9	?	?	72.5	17.5*[may fluoresce violet]
CCc1ccc(NC(=O)c2[nH]c(C)c(C(C)=O)c2C)cc1	100.3	97.6	96.7	103.5	101.5
Cn1nc(-c2ccc(N3CCN(CCO)CC3)c([N+](=O)[O-])c2)c2ccccc2c1=O	103.6	105.9	98.9	93.4	105.5
CC/C(=N\NC(=O)C1CC1)c1cccc(Cl)c1	99.4	102.4	107.5	106.9	97.0
Cn1c(CCC(=O)OCC(=O)NCC(F)(F)F)nc(=O)c2ccccc21	188.6*[may fluoresce violet]	?	?	110.8	18.8*[may fluoresce violet]
Cc1ccc(OCC(=O)N/N=C/c2cccnc2)cc1C	103.9	101.5	97.5	96.5	104.1
CCc1ccccc1N(CC(=O)N1CCCCCC1)S(C)(=O)=O	82.4	91.6	98.3	80.8	96.7
CCOC(=O)c1ccc(N2C=C(C(=O)OC)C(c3ccc(OC)c(O)c3)C(C(=O)OC)=C2)cc1	769.1*[may fluoresce violet]	?	18.4	72.4	49.1*[may fluoresce violet]
C[C@H](NC(=O)Nc1cccc(C(F)(F)F)c1)C(=O)O	345.9*[may fluoresce violet]	?	20.7	90.6	76.8
COc1ccc2c(c1)CC/C(=C/c1cc(OC)c(OC)c(OC)c1)C2=O	107.1	93.0	110.7	111.5	102.6
COc1cc2[nH]c(C(=O)N3CCC(Cc4ccccc4)CC3)cc2c(OC)c1OC	108.4	95.3	98.1	109.4	102.8
Cc1ccc(S(=O)(=O)c2cc3c(=O)n4ccccc4nc3n(C3CCCC3)c2=N)cc1	291.1*[may fluoresce red and violet]	?	?	93.1	?
O=C(c1ccc(NS(=O)(=O)c2cccc3cccnc23)cc1)N1CCCCC1	?	?	?	?	49.7*[may fluoresce violet]
Cc1cc(C)c2nc(N3C(=O)C(O)=C(C(=O)c4ccco4)C3c3ccco3)sc2c1 (stereo not given)	315.3*[may fluoresce violet]	?	?	89.2	52.3
COC(=O)c1sccc1-n1cccc1C(=O)C(=O)N1CCCC1	183.9*[may fluoresce violet]	?	23.5	86.0	61.9
Cc1ccc(NC(=O)c2cc(C(=O)Nc3ccc(C)cc3)n(C)n2)cc1	227.1*[may fluoresce violet]	?	?	74.2	39.4*[may fluoresce violet]
CCN1C(=O)/C(=C\c2cccc(OC(=O)c3ccco3)c2)SC1=S	?	?	?	76.7	46.6*[may fluoresce violet]
O=C(Nc1ccc2oc(-c3cccnc3)nc2c1)c1ccc(Br)o1	100.7	99.3	97.2	102.6	100.5
CCOc1ccc(CCNC(=O)c2c(C)nn(-c3ccccc3)c2Cl)cc1OCC	103.0	98.5	90.7	87.3	103.7
COCCNC(=O)C(c1ccc(O)cc1)N(Cc1ccco1)C(=O)CCC(=O)Nc1ccccn1 (stereo not given)	230.0*[may fluoresce violet]	?	?	78.3	47.8*[may fluoresce violet]
